Inconclusive results are not listed. Where a call stands in place of a potency, no number is given. Calls of active or inactive are those of the source. Calls follow the shape of the dose curve; as a rule, active = well fitted activation curve with a large enough effect in the repeat runs; inconclusive = weak or mixed curves; inactive = no such curve, though single readings can be large or run the other way.

Experimental findings from PubChem BioAssay (Tox21) are described below.
Potency is read from the fitted curve at half-maximal effect.

Chain of Nuclear receptor subfamily 1 group I member 3 (Homo sapiens) (Q14994 whole entry, looked up): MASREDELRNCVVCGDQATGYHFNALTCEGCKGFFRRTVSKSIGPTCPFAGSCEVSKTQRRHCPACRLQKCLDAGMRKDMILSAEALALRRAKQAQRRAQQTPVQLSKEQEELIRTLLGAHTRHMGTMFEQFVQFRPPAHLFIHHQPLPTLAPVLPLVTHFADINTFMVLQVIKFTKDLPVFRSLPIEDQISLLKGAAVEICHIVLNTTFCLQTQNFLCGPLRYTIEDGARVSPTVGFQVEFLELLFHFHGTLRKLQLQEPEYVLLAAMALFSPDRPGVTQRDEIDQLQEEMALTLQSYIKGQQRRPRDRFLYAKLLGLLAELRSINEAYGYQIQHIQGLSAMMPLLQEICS

The target of this experiment is Nuclear receptor subfamily 1 group I member 3 (Homo sapiens) (UniProt Q14994). The experiment can be described thus: qHTS assay to identify small molecule agonists of the constitutive androstane receptor (CAR) signaling pathway (AID 1224839). Also: nearly all actives have a fitted effect of over 15% in size.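 As to activation: HepG2 cells stably carrying human CAR and a CYP2B6 luciferase reporter.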 The following applies: HepG2 hCAR CYP2B6-luciferase, agonist mode, 24 h; series mostly up to 92.4 µM. The source says:
National Center for Advancing Translational Sciences [NCATS] NIH Chemical Genomics Center [NCGC] U.S. Environmental Protection Agency [EPA] National Institutes of Environmental Health Sciences [NIEHS] National Toxicology Program [NTP] Assay overview: The constitutive androstane receptor (CAR) is a nuclear receptor which regulates multiple drug metabolizing enzymes (DMEs) and transporters. Activating CAR will generally increase the transcription and subsequent translation of CYP2B6 and CYP3A4. These two DMEs represent about 50% of the drug metabolizing potential in the body. […] Recently, there have also been studies performed indicating CARs role in energy metabolism and cancer therapy. Therefore, inducing CARs activity could have a potential effect on diabetes and cancer. Identifying environmental toxins and compounds which modulate CAR, through the use of the Tox21 10K compound collection, will be an important step in determining the toxicity and potential therapeutic effects these factors will have on the human body.
Assay Protocol Summary: A double-stable (hCAR and CYP2B6-2.2kb) transfected cell line, derived from human hepatoma (HepG2) cells, was utilized for the duration of the quantitative high-throughput screens. The HepG2-CYP2B6-hCAR cells suspended in DMEM culture medium supplemented with 10% FBS, 5 ug/mL blasticidin, 0.5 mg/mL geneticin, 100 U/mL penicillin and 100 ug/mL streptomycin were dispensed at 2500 cells/4 uL/well in 1536-well white solid bottom plates using a Multidrop Combi. After the assay plates were incubated at 37 C/5% CO2 for 4 hrs, 23 nL of compounds at 15 concentrations (from 5-48 columns) or positive control (from 1 to 4 columns) were transferred to the assay plates using a Pintool station. One uL of PK11195, was added using a Flying Reagent Dispenser to generate a final concentration of 0.75 uM PK11195 inside each well. After a 24 hr incubation period at 37 C/5% CO2, four uL of ONE-Glo reagent was added into the assay plates using a Flying Reagent Dispenser. After a 30 min incubation period at room temperature, the luminescence intensity in the assay plates was measured using a ViewLux plate reader.
(In general: Quantitative high-throughput screening tests each substance at several concentrations.)
Regarding `CC[C@@H](CO)NCCN[C@@H](CC)CO`, the Potency result is “inactive”. Regarding `CC(C)(C(=O)c1cccnc1)c1cccnc1`, the Potency entry was “inactive”. The entry for `CCCCOCCOC(=O)c1cccnc1` is “inactive”; for `COc1ccc(N)c([N+](=O)[O-])c1` it is “inactive”; for `N[C@@H](Cc1cc(I)c(O)c(I)c1)C(=O)O` it is “inactive”. As for `O=C1OC(=O)c2c(Br)c(Br)c(Br)c(Br)c21`, the Potency entry was “inactive”.

For `CC(C)CC(O)CC(C)C`, the Potency result is “inactive”. With `O=C(c1ccccc1)C1CCC1` the entry was “inactive”; with `Cc1cn([C@H]2C[C@H](F)[C@@H](CO)O2)c(=O)[nH]c1=O`, “inactive”. The figure for `CCN(CC)CCOc1ccccc1C(=O)CCc1ccccc1` is 26.6 µM (active). With `CC1C(C)(C)C2=C(C(=O)CCC2)C1(C)C` (stereo not given) the entry was “inactive”.

For the molecule `Oc1cccc2[nH]ccc12`, the Potency result is “inactive”. For `CC(=O)OCCC1CCCCC1`, the Potency entry is “inactive”. The entry for `CCN(Cc1cccc(S(=O)(=O)O)c1)c1ccc(C(=C2C=CC(=[N+](CC)Cc3cccc(S(=O)(=O)O)c3)C=C2)c2ccccc2S(=O)(=O)[O-])cc1` is “inactive”; for `C=CCOC(=O)COCCC(C)C` it is “inactive”. The entry for `Cc1c[nH]c2ccccc12` is “inactive”. For `CCCCCCC(CO)CCCC` (stereo not given), the Potency entry is “inactive”. With `ClC1=C(Cl)C1(Cl)Cl` the entry was “inactive”; with `CC(=O)NCCO`, “inactive”.

As to `O=C(NC(Cc1cc(=O)[nH]c2ccccc12)C(=O)O)c1ccc(Cl)cc1` (stereo not given), the Potency result is “inactive”. With `SCCc1cnccn1` the entry was “inactive”; with `C1CCCCC1`, “inactive”; with `COc1ccc(-c2cc(=S)ss2)cc1`, 23.7 µM (active). Turning to `O=C1OC[C@H](Cc2cccc(O)c2)[C@H]1Cc1cccc(O)c1`, the Potency entry was “inactive”. The entry for `CCCC(=O)OC(=O)CCC` is “inactive”; for `CCC(C)(C)C(=O)O` it is “inactive”; for `CCCCCCCCCCCCCC(=O)OCC(O)CO` (stereo not given) it is “inactive”. Take `COC1CCC=CO1` (stereo not given): the Potency result was “inactive”. With `Cc1ccc(Nc2c(F)cccc2Cl)c(CC(=O)O)c1` the entry was “inactive”; with `C=C(C)c1ccccc1`, “inactive”; with `CC(C)(O)c1coc(S(=O)(=O)NC(=O)Nc2c3c(cc4c2CCC4)CCC3)c1`, “inactive”. The entry for `Nc1ccn([C@H]2CS[C@@H](CO)O2)c(=O)n1` is “inactive”; for `CCOC(=O)c1c(N)sc2c1CCN(Cc1ccccc1)C2` it is “inactive”.

With `CC(=O)OCC(=O)[C@@]1(OC(C)=O)[C@@H](C)C[C@H]2[C@@H]3C[C@H](F)C4=CC(=O)C=C[C@]4(C)[C@@]3(F)[C@@H](O)C[C@@]21C`, the Potency result was “inactive”. The entry for `O=S(=O)(Cl)c1c(Cl)cccc1Cl` is “inactive”; for `Nc1c(Cl)cc(Cl)cc1[N+](=O)[O-]` it is “inactive”; for `C[C@H](CS)C(=O)N1CCC[C@H]1C(=O)O` it is “inactive”. Take `O=C(O)CN1C(=O)c2cccc3cccc(c23)C1=O`: the Potency result was “inactive”. The entry for `CC[C@H]1OC(=O)[C@H](C)[C@@H](O[C@H]2C[C@@](C)(OC)[C@@H](O)[C@H](C)O2)[C@H](C)[C@@H](O[C@@H]2O[C@H](C)C[C@H](N(C)C)[C@H]2O)[C@](C)(O)C[C@@H](C)CN(C)[C@H](C)[C@@H](O)[C@]1(C)O` is “inactive”; for `CN=C(N)NC(=O)Nc1c(C)cccc1C` it is “inactive”.
